Assay outcomes as filed in PubChem.
Most compounds without a hit are left out; they make up all but 19% or so of the library.
TDP1 cell noCPT = qHTS for Inhibitors of human tyrosyl-DNA phosphodiesterase 1 (TDP1): qHTS in cells in absence of CPT | DT40 Tdp1-/- hTDP1 cells, no CPT, ATP luminescence, 48 h | Potency, µM (series often up to 46.2 µM), inactives show at the top dose activity change, negative = growth inhibition, most hits filed as inhibitors | actives 15% (n = 420,000) | AID 686978, 2013; also: nearly all actives have a fitted effect of over 55% in size
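Growth of hTDP1-complemented DT40 Tdp1-knockout cells is measured by ATP luminescence after at least 48 hr compound exposure at 37 °C, with DMSO substituting for the 20 nM CPT used in the parallel screen.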
TDP1 cell CPT = DT40-hTDP1 cell growth loss with CPT | chicken DT40 Tdp1-/-;hTDP1 cells + 20 nM CPT, ATP luminescence, 48 h | Potency, µM (highest dose often 46.2 µM), for inactives: at the top dose activity change, negative = growth inhibition, most hits filed as inhibitors | actives 12% (n = 420,000) | AID 686979; also: nearly all actives have a fitted effect of over 55% in size
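Chicken DT40 Tdp1-/- cells complemented with human TDP1, 400 cells/well, exposed to compounds plus 20 nM camptothecin for at least 48 h at 37 C; viability read as ATP content by CellTiter-Glo luminescence.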
TDP1 block = blocks human tyrosyl-DNA phosphodiesterase 1; recombinant TDP1, AlphaScreen DNA substrate cleavage; AID 485290; actives 0.28% (n = 350,000); Potency, µM (series often up to 130 µM), without a hit: at the top dose activity change, negative = inhibition, most hits filed as inhibitors; also: nearly all actives have a fitted effect of over 40% in size
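E. coli-derived human Tdp1, 1 nM final. Cpd preinc 15 min RT; substrate 15 nM final, 5 min RT; AS bead mix 10 ug/ml final, 10 min RT. Signal loss = tyrosine-FITC cleavage. No-enzyme wells = max signal.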
VP16 counter = Gal4-VP16 reporter inhibition counter-screen; Drosophila S2 Gal4-VP16 UAS-luciferase, luminescence, 20 h; Potency, µM (series often up to 53.6 µM), for inactives: at the highest dose activity, negative = inhibition, actives largely listed as inhibitors; actives 3.5% (n = 310,000);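 also: Gal4-VP16 expression switched on by copper sulfate through the metallothionein promoter; nearly all actives have a fitted effect of over 50% in size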
RORg inh = inhibitors of mouse ROR gamma transcriptional activity. P51450. Drosophila S2 Gal4-RORgamma UAS-luciferase reporter, 20 h. Potency, µM (doses to about 53.6 µM), for the others: at the top dose activity change, negative = inhibition, most hits filed as inhibitors. actives 5.4% (n = 310,000); also: nearly all actives have a fitted effect of over 60% in size
Target sequence (P51450 whole entry, looked up, the tested form may be a part): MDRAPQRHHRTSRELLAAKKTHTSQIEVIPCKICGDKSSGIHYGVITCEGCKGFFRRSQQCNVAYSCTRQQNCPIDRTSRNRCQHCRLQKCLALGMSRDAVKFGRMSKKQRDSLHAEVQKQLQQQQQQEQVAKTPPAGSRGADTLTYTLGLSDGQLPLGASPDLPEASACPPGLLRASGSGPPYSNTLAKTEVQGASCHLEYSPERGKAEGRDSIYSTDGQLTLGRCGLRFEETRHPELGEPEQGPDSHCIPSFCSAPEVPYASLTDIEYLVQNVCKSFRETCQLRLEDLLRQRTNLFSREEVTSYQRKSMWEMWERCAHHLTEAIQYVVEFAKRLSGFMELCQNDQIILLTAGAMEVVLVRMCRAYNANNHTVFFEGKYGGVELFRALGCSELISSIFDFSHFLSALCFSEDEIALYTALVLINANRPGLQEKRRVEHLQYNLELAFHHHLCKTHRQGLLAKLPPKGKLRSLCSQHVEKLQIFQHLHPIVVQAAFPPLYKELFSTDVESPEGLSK
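Using a luciferase readout, inhibitors were identified by reduced reporter activity in Drosophila cells coexpressing a copper-inducible Gal4–ROR gamma fusion and UAS-driven Photinus luciferase, incubated 20 hr after 700 uM copper sulfate.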
* hit, by the source's call; u = inconclusive; x = no result shown; [ ] = remark or other dose. Calls follow the shape of the dose curve; as a rule, active = well fitted curve in the direction sought with a large enough effect; inconclusive = small, poorly fitted or top-dose-only effect, or another doubt; inactive = no such curve, though single readings can be large; an effect the other way counts as inactive or inconclusive. % is scaled to controls: 0 for no effect and ±100 for the full control effect; potency is read from the fitted curve at half-maximal effect.

SMILES	TDP1 cell noCPT	TDP1 cell CPT	TDP1 block	VP16 counter	RORg inh
COc1cc2c(-c3ccc4cc[nH]c4c3)c(-c3ccc(C#N)cc3)oc(=O)c2cc1OC	9.2µM*	5.8µM*	0.0%	x	x
CCC(=O)Nc1nnc(SCC(=O)Nc2ccc3c(c2)OCCO3)s1	u	14.6µM*	6.5%	-1.4%	21.0%
C[C@@H]1CCC[C@@]2(O[C@H](CCO)C[C@@H](O)[C@@H]2O)O1	-2.8%	-2.1%	1.3%	0.1%	-10.7%
CCn1c(=O)c([N+](=O)[O-])c(NCC(O)c2ccccc2)c2ccccc21 (configuration not stated)	u	u	2.7%	-1.1%	0.9%
CN(CC(=O)Nc1cccc(F)c1)C(=O)c1cc(S(=O)(=O)N2CCN(c3ccccc3)CC2)ccc1Cl	13µM*	16.4µM*	1.6%	x	x
Cc1ccccc1NC(=O)COC(=O)c1ccc2c(c1)OCCO2	-16.5%	-1.0%	-3.4%	x	x
Nn1c(Cc2cccc3ccccc23)nnc1SCCOc1ccc(F)cc1	u	u	1.9%	-1.5%	36.0%
COc1ccc(-c2csc(=Nc3ccccc3)n2CCO)cc1	u	u	7.9%	-16.1%	u
CC(=O)Oc1ccc(N2C(=O)C3C4C=CC(CO)(O4)C3C2=O)cc1 (configuration not stated)	4.61µM*	2.59µM*	7.0%	u	5.01µM*
O=C(NCCc1ccccc1)C(=O)NCC1OCCCN1S(=O)(=O)c1ccc(F)cc1 (configuration not stated)	-15.2%	3.9%	3.6%	2.1%	16.0%
CC1=CN2C(=N)/C(=C/c3ccc([N+](=O)[O-])o3)C(=O)N=C2S1	1.3µM*	0.651µM*	2.6%	5.01µM*	11.2µM*
CSc1ccccc1NC(=O)c1noc(C)c1[N+](=O)[O-]	-24.0%	-20.0%	5.4%	-0.3%	5.7%
COc1cccc(Oc2nc3ncn(Cc4ccccc4)c3c(=O)n2C)c1	-24.6%	-19.7%	6.5%	6.0%	-41.8%
COc1ccc(C2=NO[C@H]3C[C@](C(=O)NC(C)C)(S(=O)(=O)c4ccccc4)C[C@@H]23)cc1	-17.0%	5.0%	x	6.8%	0.5%
CC1(C)CNC(=O)c2sc(NC(=O)c3ccccc3)nc2C1	-25.6%	u	5.1%	-3.4%	u
CC(C)N(C(=O)Cn1cc(S(=O)(=O)Cc2ccc(C(F)(F)F)cc2)c2ccccc21)C(C)C	u	u	2.6%	x	x
Cc1c(Cc2ccccc2)sc(NC(=O)C(C)(C)C)c1C(N)=O	29.1µM*	16.4µM*	-7.7%	-12.3%	u
COCCNc1nc(Nc2ccc(C#N)cc2)c2sccc2n1	16.4µM*	20.6µM*	x	x	x
C[C@@H]1CN([C@H](C)CO)S(=O)(=O)c2ccc(C#Cc3ccccc3)cc2O[C@H]1CN(C)C(=O)Nc1ccc2c(c1)OCO2	16.4µM*	13µM*	x	x	x
CNC(=S)N/N=C(\C)c1ccccc1	13µM*	7.31µM*	x	15.8µM*	3.98µM*
CN(CC1CCCN(CCc2cccc(C(F)(F)F)c2)C1)C(=O)c1cc2ccccc2o1 (configuration not stated)	13µM*	u	x	1.8%	-13.6%
COc1ccccc1NC(=O)c1oc2ccccc2c1NC(=O)C1CC1	u	u	0.4%	-6.9%	-25.6%
CC(=O)Nc1ccc(NC(=O)c2ccc(C3SCC(=O)N3CCc3ccccc3)cc2)cc1 (configuration not stated)	-24.2%	-16.3%	3.5%	-13.0%	u
CCN(CC)CCCNC(=O)C1CCN(C(=O)c2cc3sccc3n2Cc2ccc(F)cc2)CC1	-15.8%	-20.6%	0.7%	-9.1%	-23.2%
Nc1nonc1-c1nc2ccccc2n1CC(=O)N/N=C\c1ccc(-c2ccc(Cl)cc2)o1	3.66µM*	7.31µM*	5.0%	0.0%	-32.6%
SMILES	TDP1 cell noCPT	TDP1 cell CPT	TDP1 block	VP16 counter	RORg inh
Cc1ccc(-c2nn3c(-c4ccccc4C)nnc3c3ccccc23)cc1	18.4µM*	u	3.2%	x	x
CCOC(=O)c1c(NC(=O)CN(CC)CC)sc2c1CCN(C(=O)OCC)C2	25.9µM*	u	8.7%	u	u
CC(CCc1ccccc1)NC(=O)C1CCN(C(=O)c2sccc2-n2cccc2)CC1 (configuration not stated)	20.6µM*	u	1.2%	8.8%	13.3%
C(=C\c1ccnc2ccccc12)/c1ccc(N(Cc2ccccc2)Cc2ccccc2)cc1	12.6µM*	12.6µM*	x	x	x
Cc1ccc(NC(=O)Nc2ccccc2C(N)=O)cc1	u	u	-2.5%	18.6%	15.6%
Clc1cccc(Cl)c1/C=C/c1nc2ccccc2[nH]1	16.4µM*	u	4.7%	u	11.2µM*
COc1ccc(C(=O)N/N=C/c2ccccc2C(=O)O)cc1OC	-20.3%	-5.1%	1.9%	-5.8%	-3.9%
Cc1cccc(C)c1NC(=O)Cn1c(SCC(=O)NCc2ccccc2)nc2ccccc21	u	u	6.2%	x	x
CN(C)c1ccc(/C=C2\Cc3ccccc3C2=O)cc1	3.55µM*	u	x	x	x
Cc1ccc(-c2nn3c(-c4ccccc4)nnc3c3ccccc23)cc1	-18.2%	7.6%	0.0%	x	x
COc1cc2oc(=O)cc(-c3ccc(-c4ccc(O)cc4)cc3)c2c(OC)c1OC	18.4µM*	u	0.6%[56.1 µM]	u	-21.6%
CCOc1c(OC(C)=O)ccc(/C=C/c2ccc3cccc(OC(C)=O)c3n2)c1[N+](=O)[O-]	u	u	11.5%	3.55µM*	3.16µM*
COc1cc(C)c(CN2CCCCC2CO)cc1C (configuration not stated)	-1.8%	1.2%	2.0%	-4.0%	-10.7%
Cc1nc(Nc2ccc(Cl)c(Cl)c2)sc1C(=O)Nc1ccccc1	14.6µM*	6.51µM*	5.6%	u	u
Cc1ccc(C(=O)Nc2ccc(S(=O)(=O)N3CCOCC3)cc2)cc1C	u	u	x	0.0%	11.3%
Oc1ccc(Br)cc1C1C=C(c2ccc3c(c2)OCO3)NC(c2ccc(Br)cc2)N1 (configuration not stated)	7.94µM*	10µM*	2.9%	x	x
O=C1N[C@@H](c2ccccc2)COC(=O)[C@@H](Cc2ccc(F)cc2)C/C=C\C[C@H]1CC(=O)N(CCO)Cc1ccccc1	10.3µM*	14.6µM*	1.6%	x	x
Cc1ccc(C(C)C)cc1S(=O)(=O)Nc1ccncc1	-13.2%	-10.3%	x	2.0%	-23.8%
O=S(=O)(CCS(=O)(=O)c1ccccc1)c1ccccc1	-18.4%	-22.8%	x	x	x
